Inconclusive results are not listed. Calls of active or inactive are those of the source. Calls follow the shape of the dose curve; as a rule, active = well fitted cell-killing curve with a large enough effect in the repeat runs; inconclusive = weak or mixed curves, or effect the other way; inactive = no such curve, though single readings can be large or run the other way.
Assay: qHTS assay for identifying genotoxic compounds that show differential cytotoxicity against isogenic chicken DT40 cell lines with known DNA damage response pathways - Rev3 mutant cell line (AID 743014); also: nearly all actives have a fitted effect of over 55% in size
Settings: chicken DT40 Rev3-/- viability, CellTiter-Glo, 40 h; series mostly up to 68.4 µM; activity, negative = cytotoxicity: at the top concentration
From the text: National Center for Advancing Translational Sciences [NCATS]
NIH Chemical Genomics Center [NCGC]
U.S. Environmental Protection Agency [EPA]
National Institutes of Environmental Health Sciences [NIEHS]
National Toxicology Program [NTP]
U.S. Food and Drug Administration [FDA]
DNA repair pathways play a critical role in cellular homeostasis by repairing DNA damage induced by endogenous processes and xenobiotics. Isogenic chicken DT40 cell lines deficient in different DNA repair pathways can be used to identify genotoxic compounds and aid in characterizing the nature of the DNA damage induced. Two DNA repair-deficient cell lines with disrupted genes, Rad54/Ku70 or Rev3, were used to screen the Tox21 10K compound library. Possible genotoxicity was based on the presence of a significant increase in cytotoxicity in one or more of the DNA repair-deficient cell lines compared to that observed in the parental DNA repair-proficient cell line. CellTiter Glo viability assay (Promega, Madison, WI) was used to measure cell viability in these cells after compound treatment. This assay includes the data from the Rev3 mutant cell line.
Tox21 Assay Protocol Summary:
300 DT40 mutant cells in 5 uL/well were dispensed into white, solid-bottom 1536-well plates using a Multidrop Combi (ThermoFisher Scientific, Waltham, MA) dispenser. After the assay plates were incubated at 37 C/5% CO2 for approximately 0.5 hour, 23 nL of compounds dissolved in DMSO, positive controls or DMSO only was transferred into the assay plate by a pintool work station (Kalypsys, San Diego, CA). The assay plates were incubated at 37 C/5% CO2 for 40 hours. After 5 uL per well of CellTiter-Glo reagent was added into each well of the assay plates, the plates were incubated for 30 min at room temperature and the luminescence intensity of the plates was measured using a ViewLux (PerkinElmer, Shelton, CT) plate reader.
% is scaled to controls: 0 for no effect and ±100 for the full control effect; potency is read from the fitted curve at half-maximal effect.

Row | SMILES | Potency | activity, negative = cytotoxicity
1 | CCOC(=O)c1ccccc1O | inactive | 
2 | COc1cc(C)ccc1C(C)C |  | -2.38% (inactive)
3 | C[C@@H]1CN(c2c(F)c(N)c3c(=O)c(C(=O)O)cn(C4CC4)c3c2F)C[C@H](C)N1 |  | -5.01% (inactive)
4 | CC(C)c1ccccc1 |  | -6.51% [at 95 µM] (inactive)
5 | CC1=NN(c2cc(Cl)c(S(=O)(=O)O)cc2Cl)C(=O)C1N=Nc1ccc(S(=O)(=O)O)cc1 (stereo not given) |  | -2.41% (inactive)
6 | O=Cc1ccc(F)c(Br)c1 |  | -15.8% (inactive)
7 | COC(C)CCO (stereo not given) |  | -5.83% (inactive)
8 | CCN[C@H]1CN(CCCOC)S(=O)(=O)c2sc(S(N)(=O)=O)cc21 |  | 10.4% [at 31.4 µM] (inactive)
9 | CC(CNC1CCCCC1)OC(=O)c1ccccc1 (stereo not given) |  | -6.5% [at 31.4 µM] (inactive)
10 | CCN(CC)CCNC(=O)COc1ccc(Cl)cc1 |  | -10.5% (inactive)
11 | CCC(=O)c1ccc2c(c1)N(CCCN(C)C)c1ccccc1S2 | 8.41 µM (active) | 
12 | CCCCNc1cc(C(=O)O)cc(S(N)(=O)=O)c1Oc1ccccc1 |  | 5.51% [at 31.4 µM] (inactive)
13 | CN(C)CC[C@@H](c1ccc(Cl)cc1)c1ccccn1 |  | -2.97% (inactive)
14 | CCN(CC)CC1CCCCN1CC(=O)N1c2ccccc2C(=O)Nc2cccnc21 (stereo not given) |  | -2.08% (inactive)
15 | CCCCOc1cc(C(=O)NCCN(CC)CC)c2ccccc2n1 | 5.07 µM (active) | 
16 | CCN(CC)CCOc1ccc(Cc2ccccc2)cc1 | 0.188 µM (active) | 
17 | CC1(O)CSC(C)(O)CS1 (stereo not given) | 61.1 µM (active) | 
18 | Cc1ccc([N+](=O)[O-])cc1Cl |  | 8.41% [at 95 µM] (inactive)
19 | CC(C)O | inactive | 
20 | Cc1cc2nc(N)sc2cc1C | 55 µM (active) | 

Row | SMILES | Potency | activity, negative = cytotoxicity
21 | CN(CC1(C)CCCO1)S(=O)(=O)c1ccc(Cl)c(S(N)(=O)=O)c1 (stereo not given) |  | 9.77% (inactive)
22 | CCCCCCC |  | 10.2% [at 95 µM] (inactive)
23 | CCOc1ccc(NS(=O)(=O)c2ccc(N)cc2)nn1 |  | 0.118% (inactive)
24 | Cn1cnc2c(F)c(Nc3ccc(Br)cc3Cl)c(C(=O)NOCCO)cc21 |  | -0.544% (inactive)
25 | COc1nc(C)nc(NC(=O)NS(=O)(=O)c2ccccc2OCCCl)n1 |  | 1.72% (inactive)
26 | NS(=O)(=O)c1cc(-c2nn[nH]n2)c(NCc2cccs2)cc1Cl |  | 13.6% (inactive)
27 | Cc1cc(NS(=O)(=O)c2ccc(N)cc2)nc(C)n1 |  | 15.7% (inactive)
28 | Cc1c[nH]c(=S)[nH]c1=O |  | -2.32% (inactive)
29 | CN1C(=O)CC(c2ccccc2)C1=O (stereo not given) |  | 6.07% (inactive)
30 | CCCCNC(=S)NCCCC | 34.4 µM (active) | 
31 | CCCCCCOc1ccc(N)cc1 | 43.3 µM (active) | 
32 | CN1CCC[C@@H]1Cc1c[nH]c2ccc(CCS(=O)(=O)c3ccccc3)cc12 | 33.5 µM (active) | 
33 | C=CCCCCCCCCO |  | -28.9% (inactive)
34 | CCCC1CCC(=O)O1 (stereo not given) |  | 15.6% (inactive)
35 | CCCCCCCCCC#N |  | 2.59% (inactive)
36 | CC(C)OC(C)C |  | 0.486% [at 95 µM] (inactive)
37 | CC(C)=CCCC(C)CCOC=O (stereo not given) | 27.3 µM (active) | 
38 | CCN(CCCc1ccccc1)CCCc1ccccc1 | 1.27 µM (active) | 
39 | OCCN1CCN(CCO)CC1 |  | 3.08% [at 95 µM] (inactive)
40 | O=C(O)[C@@H]1CSCN1 |  | -2.22% (inactive)

Source: PubChem BioAssay (Tox21)
